Shown are actives, neighbours in structure and some others; about 12% of the full set was active somewhere.
JMJD2A Tudor inh: qHTS Assay for Inhibitors of JMJD2A-Tudor Domain; Lysine-specific demethylase 4A (Homo sapiens), O75164; AlphaScreen JMJD2A-Tudor / H3K4me3 peptide binding; Potency, µM (titrated, usually from 114 µM), most hits filed as inhibitors; actives 4.4% (n = 390,000); also: nearly all actives have a fitted effect of over 50% in size
BAZ2B inh: qHTS Assay for Inhibitors of BAZ2B | Bromodomain adjacent to zinc finger domain protein 2B (Homo sapiens), Q9UIF8 | AlphaScreen BAZ2B-H3K14Ac peptide displacement | Potency, µM (top dose mostly 114 µM), hits mostly inhibitors | actives 4.4% (n = 360,000); also: nearly all actives have a fitted effect of over 60% in size
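AlphaScreen displacement of biotin-H3(5-23)K14Ac peptide (50 nM final) from BAZ2B (50 nM final) in PBS pH 7.4, 0.01% Tween-20; complex preformed 30 min RT, then compounds (top 110 uM) 30 min RT, beads 20 min dark.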
PI5P4Ka inh: qHTS for Inhibitors of phosphatidylinositol 5-phosphate 4-kinase (PI5P4K) | Phosphatidylinositol 5-phosphate 4-kinase type-2 alpha (Homo sapiens), P48426 | PI5P4Kalpha enzyme, ADP-Glo luminescence, 60 min; stronger effect = lower value | max response, % | actives 1.2% (n = 330,000); active = max response of -50% or lower; inconclusive = between -30% and -50%; inactive = -30% or higher; also: value at the top dose of about 77 µM
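ADP-Glo luminescence end-point read after a 60 min room-temperature kinase reaction of PI5P4Kalpha plus substrate, initiated with ATP at 5 microM final. Buffer: 0.038 M HEPES pH 7.4, EGTA, 0.1% CHAPS, 5% DMSO.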
G9a block: qHTS Assay for Inhibitors of Histone Lysine Methyltransferase G9a; Histone-lysine N-methyltransferase EHMT2 (Homo sapiens), Q96KQ7; G9a H3K9 monomethylation, AlphaScreen, 2 h; Potency, µM (highest dose often 102 µM), usual class: inhibitors; actives 8.8% (n = 350,000); also: nearly all actives have a fitted effect of over 75% in size
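G9a (20 nM) preincubated 15 min RT with compounds, then 500 nM biotinylated H3K9 peptide and 20 uM SAM added; 2 h RT reaction. Monomethyl-H3K9 product detected by AlphaScreen with anti-H3K9me1 antibody, streptavidin donor and anti-rabbit IgG acceptor beads.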
PLK1 PBD inh: qHTS for Inhibitors of PLK1-PDB (polo-like kinase 1 - polo-box domain): Primary Screen | Plk1 PBD binding of FITC phosphopeptide, fluorescence polarization | Potency, µM, most hits filed as inhibitors | actives 2.8% (n = 360,000) | AID 720504, 2013; also: series mostly up to about 57 µM; nearly all actives have a fitted effect of over 65% in size
HP1b chromo inh: HTS for Inhibitors of HP1-beta Chromodomain Interactions with Methylated Histone Tails; AlphaScreen HP1-beta / biotin-H3K9me3 peptide binding; Potency, µM (series often up to 114 µM), hits mostly inhibitors; actives 0.56% (n = 390,000); AID 540317, 2011; also: nearly all actives have a fitted effect of over 70% in size
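HP1-beta protein (50 nM final) preincubated 30 min at room temperature with biotinylated H3(1-18)K9me3 peptide (50 nM) in PBS pH 7.4, 0.01% Tween-20, then compound added for 30 min. AlphaScreen streptavidin donor/nickel chelate acceptor beads (10 ug/mL final), 30 min dark, luminescence read.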
Large screens that a line does not name were inactive; ! = not active in a repeat. Unless noted, calls follow the shape of the dose curve; as a rule, active = well fitted curve in the direction sought with a large enough effect; inconclusive = small, poorly fitted or top-dose-only effect, or another doubt; inactive = no such curve, though single readings can be large; an effect the other way counts as inactive or inconclusive.

CNC(=O)c1sccc1Oc1ccc(F)cc1[N+](=O)[O-]	BAZ2B inh inconclusive, PLK1 PBD inh 26.7µM
CC(=O)Nc1ccc(NC(=O)C2CC(=O)Nc3ncnn32)cc1 (stereo unspecified)	none
O=C(COc1ccc(Cl)cc1)N/N=C/c1cccc2cccnc12	none (no result: G9a block)
CC1(C)CC(N2CCCCC2)=CC(=[N+]2CCCCC2)C1	G9a block inconclusive
CCCCN(C(=O)c1ccc([N+](=O)[O-])s1)c1c(N)n(CC(C)C)c(=O)[nH]c1=O	none
COC(=O)NC(NC(=S)Nc1ccccc1OC)C(Cl)(Cl)Cl (stereo unspecified)	G9a block 16µM
CCC(=O)Nc1cccc(C(=O)OCc2cccc([N+](=O)[O-])c2)c1	none
Cc1ccc(NC(=O)CN(C)C(=O)CSc2ccccc2F)cc1	PLK1 PBD inh 21µM (no result: BAZ2B inh, G9a block)
COc1cccc(NS(=O)(=O)c2ccc3c(c2)[C@H]2C=CC[C@H]2[C@@H](c2ccccc2Cl)N3)c1	G9a block inconclusive (no result: PI5P4Ka inh, PLK1 PBD inh)
O=C(NNc1ccc(Cl)cc1)c1sccc1Cl	JMJD2A Tudor inh inconclusive, BAZ2B inh inconclusive, PLK1 PBD inh 26.7µM (no result: G9a block)
CN(CCC1CCOCC1)C(=O)CC1C(=O)NCCN1Cc1ccccc1F (stereo unspecified)	G9a block 8.91µM
CCCS(=O)(=O)c1nc(S(=O)(=O)c2ccc(C)cc2)c(NCC(C)C)s1	none (no result: PI5P4Ka inh, PLK1 PBD inh)
O=C(O)C1=C(OCc2ccc(F)c(F)c2)C(=O)NCC1	JMJD2A Tudor inh inconclusive, PLK1 PBD inh 27µM
COC(=O)[C@@]12CCCCN1[C@H](c1ccc(-c3ccc(F)cc3)c(OC)c1)[C@@H]1C(=O)N(C)C(=O)[C@@H]12	none
CC1(C(=O)NS(=O)(=O)c2ccc(Cl)s2)CCN1C(=O)c1ccccc1CCc1ccccc1 (stereo unspecified)	none (no result: JMJD2A Tudor inh, BAZ2B inh, G9a block, HP1b chromo inh)
COC(=O)C1=CN(c2ccccc2OC)C(N)=C(C#N)C1c1cccc([N+](=O)[O-])c1 (stereo unspecified)	none (no result: JMJD2A Tudor inh, BAZ2B inh, G9a block, HP1b chromo inh)
Cc1nccn1CCOc1ccccc1Cl	none
CCOc1ccc(C(=O)NCCc2sc(-c3ccc(F)cc3)nc2C)cc1	none (no result: PI5P4Ka inh, PLK1 PBD inh)
CCn1ccc(C(=O)Nc2ncc(C)s2)n1	none
CN(C(=O)CSc1nnc(-c2ccccc2)o1)c1c(N)n(Cc2ccccc2)c(=O)[nH]c1=O	none
CCCCCOc1ccccc1CN1C(=O)C(=O)c2cc(C)ccc21	JMJD2A Tudor inh 18µM, BAZ2B inh 6.3µM, G9a block 8.9µM, HP1b chromo inh inconclusive (no result: PI5P4Ka inh, PLK1 PBD inh)
Cn1cc(C(=O)Nc2ccc(F)c(Cl)c2)cn1	none
Cn1cccc1Cc1nnc(SCC(=O)NCC2CCCO2)n1C (stereo unspecified)	PLK1 PBD inh 24µM, HP1b chromo inh inconclusive
CCOc1ccccc1NC(=O)Cn1c(=O)n(-c2ccc(F)cc2)c(=O)c2c3c(sc21)CN(C(C)=O)CC3	none (no result: PI5P4Ka inh, PLK1 PBD inh)
Cc1cc(O)c(C(=O)/C=C/c2ccccc2Br)c(=O)o1	JMJD2A Tudor inh inconclusive, PI5P4Ka inh -69.7 (no result: G9a block)
C/C(N)=C(/C#N)C(=O)COC(=O)c1ccc(C#N)cc1	BAZ2B inh inconclusive, G9a block 22µM
C/C=C/C(=O)[C@@H](C)[C@@H](/C=C/C[Si](C)(C)C)c1ccccc1	none (no result: BAZ2B inh, PI5P4Ka inh, G9a block, PLK1 PBD inh)
Nc1ncnc2c1[nH]c(=S)n2C1OC(CO)C(O)C1O (stereo unspecified)	JMJD2A Tudor inh inconclusive (no result: BAZ2B inh, PI5P4Ka inh, G9a block, PLK1 PBD inh)
Cn1c(-c2cc3c(C(F)(F)F)nn(C)c3s2)n[nH]c1=S	JMJD2A Tudor inh 11.2µM, G9a block 31.6µM
COc1ccc(C2NC(=O)c3ccccc3N2)cc1COc1ccc(NC(C)=O)cc1 (stereo unspecified)	none (no result: BAZ2B inh, PI5P4Ka inh, G9a block, PLK1 PBD inh, HP1b chromo inh)
S=C(NCCCn1ccnc1)Nc1cccc(Cl)c1	BAZ2B inh 44.7µM, G9a block 79.4µM
